12-hLO inh = 12-hLO (ALOX12) enzyme inhibition; AID 1452; Potency, µM (doses to about 57.1 µM), inactives show top-dose activity change, negative = inhibition, actives largely listed as inhibitors; P18054; purified 12-hLO, xylenol orange hydroperoxide absorbance; 0.12% of 150,000 active; further: potency means the concentration at half of the fitted maximal effect; nearly all actives have a fitted effect of over 55% in size
Target sequence (P18054 whole entry, looked up): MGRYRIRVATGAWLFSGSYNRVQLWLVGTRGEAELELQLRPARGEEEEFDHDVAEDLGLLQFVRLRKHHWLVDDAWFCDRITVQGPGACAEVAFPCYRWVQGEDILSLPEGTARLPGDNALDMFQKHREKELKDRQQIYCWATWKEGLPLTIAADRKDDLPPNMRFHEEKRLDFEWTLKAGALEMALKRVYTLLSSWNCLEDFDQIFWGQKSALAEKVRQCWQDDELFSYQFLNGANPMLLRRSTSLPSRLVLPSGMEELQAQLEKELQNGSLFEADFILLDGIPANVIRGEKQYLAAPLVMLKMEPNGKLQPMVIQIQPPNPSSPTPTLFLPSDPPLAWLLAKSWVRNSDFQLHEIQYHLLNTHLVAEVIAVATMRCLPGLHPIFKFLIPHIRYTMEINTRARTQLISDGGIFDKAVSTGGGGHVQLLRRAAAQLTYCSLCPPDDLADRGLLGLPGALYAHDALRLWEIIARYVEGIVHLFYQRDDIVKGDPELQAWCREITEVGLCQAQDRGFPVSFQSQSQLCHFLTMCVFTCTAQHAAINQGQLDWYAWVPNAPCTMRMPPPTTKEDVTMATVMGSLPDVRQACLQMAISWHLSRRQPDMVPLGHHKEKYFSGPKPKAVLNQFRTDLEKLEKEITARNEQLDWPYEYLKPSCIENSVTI
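Lipoxygenase turnover measured by absorbance at 573 and 405 nm after Fe-XO development. Human 12hLO 150 nM, arachidonate 40 uM, pH 7.0 Hepes buffer with detergent; 15 min compound preincubation, 30 min reaction.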
IMPase inh = membrane-permeable compound that blocks inositol monophosphatase; 120,000 tested, under 10 active; P97697; CHO-M1 cells, IP1 accumulation, HTRF TR-FRET ratio; AID 901; inhibition (IP1 accumulation), % at 46.1 µM; active means well fitted curve in the direction sought with a large enough effect in the signal ratio, not every such curve was filed as active; inconclusive means small, poorly fitted or top-dose-only effect, or a change in a side signal; inactive means no such curve, though single readings can be large or run the other way; the % refers to the signal ratio;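 further: cells stimulated with carbachol in lithium chloride buffer; plate controls were DMSO basal wells for no effect and reference inhibitor wells for full effect; higher means more IMPase inhibition seen as more IP1 and lower FRET ratio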
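Elevated IP1 in lysates lowers TR-FRET signal (665/620 ratio and 620 channel reported). Cells were CHO-M1, given carbachol (50 uM as added) plus 50mM LiCl, pH 7.4, 30 min, 37C; compounds titrated up to 46 uM; AC50 by Hill equation.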
IMPase Li inh = membrane-permeable IMPase blocker, potentiated with lithium; CHO-M1 cells, IP1 TR-FRET (IP-One), carbachol + lithium; Potency, µM (series often up to 59.4 µM), for the others: top-dose activity, negative = IMPase inhibition, usual class: inhibitors; 0.35% of 210,000 active;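 further: IP1 builds up when IMPase is blocked and the TR-FRET signal falls; potency means the concentration at half of the fitted maximal effect; plate controls were basal vehicle for no effect and high inhibitor control for full effect; nearly all actives have a fitted effect of over 50% in size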
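IP1 accumulation measured by competitive TR-FRET in lysed CHO-M1 cells after 30 min compound exposure at 37C, with a small lithium addition to potentiate weak responses. Hill-equation AC50 from ratio and donor-channel data.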
NPSR antag = blocks cAMP signaling of the human neuropeptide S receptor; CHO-NPSR cells, cAMP TR-FRET, antagonist mode; Potency, µM (top dose mostly 38.3 µM), without a hit: at the highest dose activity change, negative = inhibition, usual class: inhibitors; 1% of 220,000 active; further: potency means the concentration at half of the fitted maximal effect; nearly all actives have a fitted effect of over 50% in size
ALDH1A1 block = ALDH1A1 (human) enzyme inhibition. P00352. Purified ALDH1A1, NADH fluorescence, propionaldehyde substrate. Potency, µM (doses to about 75.3 µM), inactives show top-dose activity, negative = inhibition, usual class: inhibitors. 7.3% of 220,000 active; active means well fitted inhibition curve with a large enough effect, not every such curve was filed as active; inconclusive means small, poorly fitted or top-dose-only effect, or another doubt; inactive means no such curve, though single readings can be large or run the other way;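 further: potency means the concentration at half of the fitted maximal effect; plate controls were no enzyme wells and a reference inhibitor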
HPGD block = HPGD (human) dehydrogenase inhibition. Potency, µM, inactives show at the top dose activity change, negative = inhibition, actives largely listed as inhibitors. AID 894. purified HPGD, NADH fluorescence kinetic, PGE2 substrate. 4.3% of 150,000 active; active means well fitted inhibition curve with a large enough effect, not every such curve was filed as active; inconclusive means small, poorly fitted or top-dose-only effect, or another doubt; inactive means no such curve, though single readings can be large or run the other way; further: potency means the concentration at half of the fitted maximal effect
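NADH formation kinetics: reaction with 30 uM PGE2 and 1 mM NAD+ (final), 20 nM enzyme, Tris-HCl pH 8 with Tween 20, after 15 min compound preincubation at room temperature. Fluorescence change, last versus first of five reads.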
Starred values were filed as active, the others as inactive; ? = inconclusive; . = no result shown; [ ] = remark or other dose. A selection: hits, their analogues and other compounds. The true share with any hit is near 8.9%. Unless noted, the call rests on the fitted dose curve; in most records, active means well fitted curve in the direction sought with a large enough effect; inconclusive means small, poorly fitted or top-dose-only effect, or another doubt; inactive means no such curve, though single readings can be large; an effect the other way counts as inactive or inconclusive. Unless noted, on the % scale 0 is the no-effect control and ±100 the full control effect.

SMILES | 12-hLO inh | IMPase inh | IMPase Li inh | NPSR antag | ALDH1A1 block | HPGD block
Cc1[nH]c2ccc(-c3n[nH]c(=S)n3-c3ccc(Br)cc3)cc2c1C | . | . | 8.5% | -44.4% | 13.1% | .
Cn1ncc(N=Cc2ccccc2[N+](=O)[O-])c1C(N)=O | . | . | . | -6.8% | . | .
CN(C)S(=O)(=O)c1ccc(Cl)c(NC(=O)c2ccncc2)c1 | 0.1% | . | -0.7% | 15.0% | 11.2µM* | -2.0%
O=[N+]([O-])c1ccc(/C([O-])=C(/C(=S)Nc2ccccc2F)[n+]2ccccc2)cc1 | . | . | 7.6% | -5.0% | ? | .
CS(=O)(=O)C1=C(O)C(=O)N(CCCC(=O)O)C1c1ccccc1F (stereo unspecified) | -2.2% | -2.1 | ? | -15.5%[46.1 µM] | ? | -5.5%
O=C(CSC1=NCCS1)NC(c1ccccc1)c1ccccc1 | -3.6% | . | 7.8% | -33.6% | -2.8% | -5.7%
Oc1ccc(CN2CCN(Cc3ccccc3)CC2)c2cccnc12 | -2.1% | 6.3 | 2.4%[38.3 µM] | -26.3%[46.1 µM] | 1.2% | -18.5%
CC1CC(C)CN(S(=O)(=O)c2ccc(C(=O)Nc3sccc3C(N)=O)cc2)C1 (stereo unspecified) | -3.1% | -17.0 | 32.2%[38.3 µM] | ? | ? | ?
NC(=O)COc1ccc(/C=N/NS(=O)(=O)c2ccccc2)cc1 | . | . | -4.3% | 2.6% | -7.3% | .
COc1nc2ccccc2c(=O)n1OCC(C)C | -1.0% | 7.8 | -7.1%[38.3 µM] | 4.3%[46.1 µM] | 14.1µM* | -18.1%
COc1cc2c(cc1OC)C(c1ccc(N(C)C)cc1)CC(=O)N2 (stereo unspecified) | -0.5% | 9.3 | 10.7%[38.3 µM] | -10.4%[46.1 µM] | 8.91µM* | -13.3%
CCOc1ccccc1NC=C1C(=O)OC(C)(C)OC1=O | -0.2% | 4.2 | -9.4%[38.3 µM] | -5.5%[46.1 µM] | 2.24µM* | -23.6%
O=C(/C=C1\NC2(CCCC2)Cc2ccccc21)C(=O)N/N=C/c1ccccc1O | 4.8% | . | -6.9% | -17.4% | 4.47µM* | -20.9%
CC1=NN(c2ccc(C(F)(F)F)cn2)C(=O)C1 | 1.7% | . | -7.7% | 0.4% | 22.4µM* | -9.1%
O=C(O)c1ccccc1CSC1=NCCS1 | . | . | -1.5% | 11.6% | 20µM* | .
CCOC(=O)C1CCCN(c2nnnn2-c2ccccc2)C1 (stereo unspecified) | 4.2% | 8.1 | -8.0%[38.3 µM] | -8.5%[46.1 µM] | 7.08µM* | -12.3%
CCn1c(C)nc2cc(C(=O)NNC(=S)Nc3ccc(Cl)cc3Cl)ccc21 | 1.6% | 10.8 | -1.5% | -14.3%[46.1 µM] | 3.55µM* | ?
Cc1ccccc1CN(C)CC(=O)Nc1ccccc1Oc1ccccc1 | -8.0% | . | 1.9% | -37.6% | -6.6% | -3.1%
CC(=O)NC(C(=O)O)C(C)(C)SN=O (stereo unspecified) | . | . | 15.0% | . | 1.1% | -5.8%
COc1ccc(CN2CCC(C(=O)N(C)CCc3ccc(OC)c(OC)c3)CC2)c(OC)c1 | -6.0% | 3.6 | 9.5%[38.3 µM] | -6.1%[46.1 µM] | -6.3% | -5.4%
Cc1ccc(C(=O)N/C(=C\c2ccco2)C(=O)NCCCn2ccnc2)cc1C | 0.7% | -0.7 | 2.0% | -10.8%[46.1 µM] | 25.1µM* | -28.0%
CCOc1ccc(S(=O)(=O)N2CCCCC2)c(C)c1C | . | . | 13.3% | -27.9% | ? | .
CCOC(=O)C1CCCN(C(=O)CC(c2ccccc2)c2ccccc2)C1 (stereo unspecified) | -1.3% | 7.9 | 5.5% | -18.6%[46.1 µM] | -9.1% | 28.2µM*
COc1ccc(S(=O)(=O)N2CCC(C(=O)NCc3ccccn3)CC2)cc1Cl | -0.9% | 21.4 | 9.8%[38.3 µM] | -16.8%[46.1 µM] | -8.4% | 2.9%
Cc1cc(-c2nnco2)c(C)n1-c1ccccc1 | 1.8% | -2.8 | 28.1%[38.3 µM] | 6.4%[46.1 µM] | 2.3% | -26.0%
COc1ccc(CSc2nncn2N)cc1Br | -11.2% | 0.6 | . | 1.5%[46.1 µM] | 9.4% | .
Cc1ccc(S(=O)(=O)NCC(=O)NCC(=O)N2CCN(c3ncccn3)CC2)cc1C | . | . | . | 18.1% | . | .
Cc1ccc(Cn2nnc3c(=O)n(Cc4cc(C)ccc4C)cnc32)cc1 | -1.4% | -1.2 | 20.8% | -8.4%[46.1 µM] | 5.6% | 3.98µM*
CCC(CC)C(=O)Nc1cccc(C(=O)Nc2ccc(S(N)(=O)=O)cc2)c1 | . | . | 20.0% | -2.7% | -3.9% | .

From PubChem BioAssay
